Laboratory results: PubChem BioAssay (NCATS)
Results filed as inconclusive are left out. Active and inactive are the calls of the source. The call rests on the fitted dose curve; in most records, active means well fitted curve in the direction sought with a large enough effect; inconclusive means small, poorly fitted or top-dose-only effect, or another doubt; inactive means no such curve, though single readings can be large; an effect the other way counts as inactive or inconclusive.

Tests used:
HACAT = test: qHTS assay to identify novel small-molecules to repurpose for Merkel cell carcinoma treatment (AID 1296009); conditions: MCC and control cell lines, CellTiter-Glo viability, 72 h; at 44.8 µM (top of the series) unless noted; further: nearly all actives have a fitted effect of over 60% in size
How it was run: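 72 hr, 37 degree celsius; NPC 8-pt / MIPE 11-pt dose response; compound pinned in DMSO; CellTiter-Glo, 10 min RT, luminescence; normalized to no-cell and DMSO controls.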

C33A = test: Primary qHTS to identify gynecologic anti-cancer compounds using libraries of approved drugs and bioactive compounds (AID 1345084); conditions: Gynecologic cancer cell panel viability, ATPlite luminescence, 48 h; series mostly up to 57.5 µM; further: on the % scale 0 is the no-effect control and ±100 the full control effect; nearly all actives have a fitted effect of over 55% in size
How it was run: (§1)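 48 h compound exposure at 37 C, 5% CO2; five-point qHTS. ATPlite luminescence readout of cell ATP.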

CAOV3 = test: as above; conditions: Gynecologic cancer cell panel viability, ATPlite luminescence, 48 h; series mostly up to 57.5 µM
How it was run: as §1

CASKI = test: as above; conditions: Gynecologic cancer cell panel viability, ATPlite luminescence, 48 h; series mostly up to 57.5 µM
How it was run: as §1

Es-2 = test: as above; conditions: Gynecologic cancer cell panel viability, ATPlite luminescence, 48 h; series mostly up to 57.5 µM
How it was run: as §1

HeLa = test: as above; conditions: Gynecologic cancer cell panel viability, ATPlite luminescence, 48 h; series mostly up to 57.5 µM
How it was run: as §1

Hek293T = test: as above; conditions: Gynecologic cancer cell panel viability, ATPlite luminescence, 48 h, control line for the selectivity index; series mostly up to 57.5 µM
How it was run: as §1

JEG-3 = test: as above; conditions: Gynecologic cancer cell panel viability, ATPlite luminescence, 48 h; series mostly up to 57.5 µM
How it was run: as §1

OV90 = test: as above; conditions: Gynecologic cancer cell panel viability, ATPlite luminescence, 48 h; series mostly up to 57.5 µM
How it was run: as §1

PA-1 = test: as above; conditions: Gynecologic cancer cell panel viability, ATPlite luminescence, 48 h; series mostly up to 57.5 µM
How it was run: as §1

SKOV3 = test: as above; conditions: Gynecologic cancer cell panel viability, ATPlite luminescence, 48 h; series mostly up to 57.5 µM
How it was run: as §1

Tov-21-G = test: as above; conditions: Gynecologic cancer cell panel viability, ATPlite luminescence, 48 h; series mostly up to 57.5 µM
How it was run: as §1

Tov112D = test: as above; conditions: Gynecologic cancer cell panel viability, ATPlite luminescence, 48 h; series mostly up to 57.5 µM
How it was run: as §1

COc1ccc(-n2[nH]c3c(cnc4ccccc43)c2=O)cc1
inactive: outcome (HACAT) | Potency (C33A) | Potency (CAOV3) | outcome (CASKI) | Potency (Es-2) | Potency (HeLa) | Potency (Hek293T) | Potency (JEG-3) | Potency (OV90) | Potency (PA-1) | Potency (SKOV3) | Potency (Tov-21-G) | Potency (Tov112D)

Cc1[nH]c2ccccc2c1CC(=O)N[C@@H](Cc1ccccc1)C(=O)N(C)c1ccccc1
inactive: outcome (HACAT) | Potency (C33A) | Potency (CAOV3) | outcome (CASKI) | Potency (Es-2) | Potency (HeLa) | Potency (Hek293T) | Potency (JEG-3) | Potency (OV90) | Potency (PA-1) | Potency (SKOV3) | Potency (Tov-21-G) | Potency (Tov112D)

CC1(C(=O)O)CC[C@]2(C(=O)OC3OC(CO)C(O)C(O)C3O)CC[C@]3(C)C(=CCC4[C@@]5(C)CC[C@H](OC6OCC(O)C(O)C6OC6OC(CO)C(O)C(O)C6O)C(C)(C)C5CC[C@]43C)C2C1 (some centres not stated)
inactive: outcome (HACAT) inactive [at 9.27 µM] | activity change, negative = cytotoxicity (C33A) -1.33% [at 11.6 µM] | activity change, negative = cytotoxicity (CAOV3) -1.35% [at 11.6 µM] | activity change, negative = cytotoxicity (CASKI) -6.1% [at 11.6 µM] | activity change, negative = cytotoxicity (Es-2) 1.53% [at 11.6 µM] | activity change, negative = cytotoxicity (HeLa) 6.18% [at 11.6 µM] | activity change, negative = cytotoxicity (Hek293T) -2.26% [at 11.6 µM] | activity change, negative = cytotoxicity (JEG-3) -0.785% [at 11.6 µM] | activity change, negative = cytotoxicity (OV90) -0.207% [at 11.6 µM] | activity change, negative = cytotoxicity (PA-1) -1.65% [at 11.6 µM] | activity change, negative = cytotoxicity (SKOV3) -6.88% [at 11.6 µM] | activity change, negative = cytotoxicity (Tov-21-G) 15.1% [at 11.6 µM] | activity change, negative = cytotoxicity (Tov112D) -1.55% [at 11.6 µM]

CC(C)=CCc1c(O)cc2oc3cc(C)cc(O)c3c2c1C
inactive: outcome (HACAT) | Potency (C33A) | Potency (CAOV3) | outcome (CASKI) | Potency (Es-2) | Potency (HeLa) | Potency (Hek293T) | Potency (JEG-3) | Potency (OV90) | Potency (PA-1) | Potency (SKOV3) | Potency (Tov-21-G) | Potency (Tov112D)

N#Cc1cc(-c2n[nH]c(-c3ccncc3)n2)ccn1
inactive: outcome (HACAT) | Potency (C33A) | Potency (CAOV3) | outcome (CASKI) | Potency (Es-2) | Potency (HeLa) | Potency (Hek293T) | Potency (JEG-3) | Potency (OV90) | Potency (PA-1) | Potency (SKOV3) | Potency (Tov-21-G) | Potency (Tov112D)

COc1cc(O)cc(O[C@@H]2O[C@H](CO)[C@@H](O[C@@H]3OC[C@](O)(CO)[C@H]3O)[C@H](O)[C@H]2O)c1OC
inactive: outcome (HACAT) inactive [at 17.4 µM] | Potency (C33A) | Potency (CAOV3) | outcome (CASKI) | Potency (Es-2) | Potency (HeLa) | Potency (Hek293T) | Potency (JEG-3) | Potency (OV90) | Potency (PA-1) | Potency (SKOV3) | Potency (Tov-21-G) | Potency (Tov112D)

C=C1C[C@]23C[C@H]1CC[C@H]2[C@]1(C)CC[C@H](O)[C@@](C)(C(=O)O)[C@H]1[C@@H]3C(=O)O
inactive: outcome (HACAT) | Potency (C33A) | Potency (CAOV3) | outcome (CASKI) | Potency (Es-2) | Potency (HeLa) | Potency (Hek293T) | Potency (JEG-3) | Potency (OV90) | Potency (PA-1) | Potency (SKOV3) | Potency (Tov-21-G) | Potency (Tov112D)

COC(=O)C(CC1CCCC1)c1ccc(S(C)(=O)=O)cc1 (configuration not stated)
inactive: outcome (HACAT) | Potency (C33A) | Potency (CAOV3) | outcome (CASKI) | Potency (Es-2) | Potency (HeLa) | Potency (Hek293T) | Potency (JEG-3) | Potency (OV90) | Potency (PA-1) | Potency (SKOV3) | Potency (Tov-21-G) | Potency (Tov112D)

CC(C)(O)C(O)C(=O)OCc1ccc(O[C@@H]2O[C@H](CO)[C@@H](O)[C@H](O)[C@H]2O)cc1 (some centres not stated)
inactive: outcome (HACAT) inactive [at 17.4 µM] | Potency (C33A) | Potency (CAOV3) | outcome (CASKI) | Potency (Es-2) | Potency (HeLa) | Potency (Hek293T) | Potency (JEG-3) | Potency (OV90) | Potency (PA-1) | Potency (SKOV3) | Potency (Tov-21-G) | Potency (Tov112D)

CC(C)(O)c1ccc2c(c1)C(=O)C[C@H]1[C@](C)(C(=O)O)CCC[C@]21C
inactive: outcome (HACAT) | Potency (C33A) | Potency (CAOV3) | outcome (CASKI) | Potency (Es-2) | Potency (HeLa) | Potency (Hek293T) | Potency (JEG-3) | Potency (OV90) | Potency (PA-1) | Potency (SKOV3) | Potency (Tov-21-G) | Potency (Tov112D)

CC1=C[C@H]2[C@@H](CC1=O)[C@H](C)C[C@H](O)[C@H]2C(C)C
inactive: outcome (HACAT) | Potency (C33A) | Potency (CAOV3) | outcome (CASKI) | Potency (Es-2) | Potency (HeLa) | Potency (Hek293T) | Potency (JEG-3) | Potency (OV90) | Potency (PA-1) | Potency (SKOV3) | Potency (Tov-21-G) | Potency (Tov112D)

O=C(NCC(=O)N1CCCC1)Nc1ccc2ccccc2c1
inactive: outcome (HACAT) | Potency (C33A) | Potency (CAOV3) | outcome (CASKI) | Potency (Es-2) | Potency (HeLa) | Potency (Hek293T) | Potency (JEG-3) | Potency (OV90) | Potency (PA-1) | Potency (SKOV3) | Potency (Tov-21-G) | Potency (Tov112D)

CC(=O)OCC1=C[C@@H]2OC(=O)C3=CO[C@@H](O[C@@H]4O[C@H](CO)[C@@H](O)[C@H](O)[C@H]4O)[C@H]1[C@@H]32
inactive: outcome (HACAT) inactive [at 17.4 µM] | Potency (C33A) | Potency (CAOV3) | outcome (CASKI) | Potency (Es-2) | Potency (HeLa) | Potency (Hek293T) | Potency (JEG-3) | Potency (OV90) | Potency (PA-1) | Potency (SKOV3) | Potency (Tov-21-G) | Potency (Tov112D)

CC(NC(=O)c1ccccc1N)C(=O)O (configuration not stated)
inactive: outcome (HACAT) | Potency (C33A) | Potency (CAOV3) | outcome (CASKI) | Potency (Es-2) | Potency (HeLa) | Potency (Hek293T) | Potency (JEG-3) | Potency (OV90) | Potency (PA-1) | Potency (SKOV3) | Potency (Tov-21-G) | Potency (Tov112D)
